Each structure is given as a SMILES string. “And” between values parts separate entries of the source, which are not always exact repeats. Equal entries are not always repeated. Records with an inconclusive call do not appear. Some compounds were tested as several samples or in several runs, with calls that do not always agree. The source made the active and inactive calls. The call rests on the fitted dose curve; in most records, active means well fitted curve in the direction sought with a large enough effect in the repeat runs; inconclusive means weak or mixed curves; inactive means no such curve, though single readings can be large; an effect the other way counts as inactive or inconclusive.
On the % scale 0 is the no-effect control and ±100 the full control effect.

System in one experiment: not listed separately
The experiment in a line: qHTS assay to identify small molecule agonists of the retinoic acid receptor (RAR) signaling pathway (AID 1159553). Further: potency means the concentration at half of the fitted maximal effect. The following applies: C3RL4 RARE luciferase reporter, agonist, 6 h; series mostly up to 73.3 µM; activation: at the top concentration. In a few lines: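 Compounds dissolved in DMSO were pinned onto C3RL4 cells seeded the previous day, and plates were held 6 hr at 37 C. RARE-driven luciferase output was then read by luminescence.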
(In general: Quantitative high-throughput screening tests each substance at several concentrations.)
Consider `NC(=O)c1ccccc1N`, for which the “activation” value is 2.27% [at 94.8 µM] (inactive).

`COC(=O)[C@]1(C)CCC[C@@]2(C)[C@H]1CC=C1C=C(C(C)C)CC[C@@H]12`: the “activation” value is 6.7% (inactive).

Take `Cn1cnc2ncnc(N)c21`: the “activation” value was -2.13% (inactive).

As to `CCCCCCCOC(=O)c1ccc(O)cc1`, the Potency is 34.4 µM (active).

Regarding `O=C(Nc1ccc(Cl)cc1)Nc1ccc(Cl)c(C(F)(F)F)c1`, the “activation” value was -14.7% (inactive).

On to `Cc1ccc2ccc3cccc4ccc1c2c34`, for which the “activation” value is -3.13% (inactive).

For `CCCCCCOc1ccc(O)cc1`, the Potency was 0.611 µM (active).

Take `CN(C)c1ccc(N=Nc2ccccc2C(=O)O)cc1`: the Potency is 1.09 µM (active).

Regarding `Cc1c(C)n(Cc2ccccc2)c2ccc(C(=O)OCCN(C)C)cc12`, the “activation” value is 2.49% (inactive).

Take `Cc1nc(Nc2ncc(C(=O)Nc3c(C)cccc3Cl)s2)cc(N2CCN(CCO)CC2)n1`: the “activation” value is -12.9% (inactive).

With `CC(C)(c1cc(Br)c(O)c(Br)c1)c1cc(Br)c(O)c(Br)c1`, the Potency result is “inactive”.

For `NCCCCCCNCCCCCCN`, the “activation” value was -1.19% (inactive).

`C/C=C/C(=O)Oc1c(CCCCCC(C)C)cc([N+](=O)[O-])cc1[N+](=O)[O-]`: the “activation” value was -7.45% (inactive).

Regarding `CCCCCCCCCCCCCCCC`, the “activation” value is -4.11% (inactive).

Take `C[C@@H]1CC[C@H]2C(C)(C)[C@H]3C[C@@]12CC[C@@]3(C)O`: the “activation” value was -1.27% (inactive).

With `CCN1CCN(c2cc(-c3ccc(F)cc3)c3c(n2)CCCCCC3)CC1`, the “activation” value was -5.47% [at 34.3 µM] (inactive).

Take `COc1ccc(-n2nc(CCC(=O)N(C)O)cc2-c2ccc(Cl)cc2)cc1`: the “activation” value is 7.12% (inactive).

For the molecule `C[Si](C)(C)Cl`, the “activation” value is -1.35% (inactive).

Regarding `CCCC(CC)CCCCCCCN` (configuration not stated), the “activation” value is -3% [at 94.8 µM] (inactive).

As to `Cc1ccc(-n2[nH]c(C)c(N=Nc3cccc(-c4cccc(C(=O)O)c4)c3O)c2=O)cc1C`, the Potency was 29.8 µM (active).

`CCC1(c2cnc[nH]2)Cc2ccccc2C1`: the “activation” value is -3.09% (inactive).

For `Cc1ccc(CCn2c3c(c4cc(Cl)ccc42)CN(C)CC3)cn1`, the “activation” value was -6.91% (inactive).

System in another experiment: not listed separately
The experiment in a line: qHTS assay to identify small molecule antagonists of the estrogen related receptor (ERR) signaling pathway - cell viability counter screen (AID 1224818).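 Further: viability measured after 17.5 h of compound exposure.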 The following applies: ERR reporter cell line viability counter screen; series mostly up to 46.1 µM; viability change, negative = cytotoxic: at the top concentration. The gist of the method:
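Cytotoxicity check run alongside the ERR antagonist screen: cells exposed to test compounds 17.5 h at 37 C, viability taken as CellTiter-Fluor fluorescence intensity.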
Consider `Clc1ccc(C(c2ccccc2Cl)C(Cl)Cl)cc1` (configuration not stated), for which the “viability change, negative = cytotoxic” value was 2.19% (inactive).

On to `CN1CCN(C2Cc3ccccc3Sc3ccc(Cl)cc32)CC1` (configuration not stated), for which the “viability change, negative = cytotoxic” value is -20.4% (inactive).

As to `CN(C)c1ccc(N=NS(=O)(=O)O)cc1`, the “viability change, negative = cytotoxic” value was -17.4% [at 92.2 µM] (inactive).

System in another experiment: not listed separately
Description: qHTS assay to identify small molecule antagonists of the estrogen related receptor (ERR) signaling pathway from Tox21 library - cell viability counter screen (AID 1224834). Further: nearly all actives have a fitted effect of over 30% in size. Further: potency means the concentration at half of the fitted maximal effect. The settings on record: ERR reporter cells viability, CellTiter-Fluor, 17.5 h; series mostly up to 92.4 µM; viability change, negative = cytotoxic: at the top concentration. In a few lines: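 In this quantitative HTS format, ERR cells receive compounds in DMSO and are incubated for 17.5 h at 37 C. Live-cell protease activity is then detected with CellTiter-Fluor.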
`CC(C)c1ccccc1N`: the “viability change, negative = cytotoxic” value was 1.2% (inactive).

Regarding `COC(=O)[C@]1(C)CCC[C@@]2(C)[C@H]1CC=C1C=C(C(C)C)CC[C@@H]12`, the “viability change, negative = cytotoxic” value was -2.28% (inactive).

For the molecule `CC1(C)COCN1`, the “viability change, negative = cytotoxic” value is 0.946% (inactive).

As for `O=C(Nc1ccc(Cl)cc1)Nc1ccc(Cl)c(C(F)(F)F)c1`, the Potency was 11.9 µM (active).

Consider `Cc1ccc2ccc3cccc4ccc1c2c34`, for which the “viability change, negative = cytotoxic” value is 5.18% (inactive).

As for `CCCCCCOc1ccc(O)cc1`, the Potency is 27.3 µM (active).

Turning to `CCN=c1cc2oc3cc(NCC)c(C)cc3c(-c3ccccc3C(=O)OCC)c-2cc1C`, the Potency is 272 nM (active) and 243 nM (active).

In the case of `CN(C)c1ccc(N=Nc2ccccc2C(=O)O)cc1`, the Potency is 48.6 µM (active).

`O=C[C@H](O)[C@H](O)[C@H](O)CO`: the “viability change, negative = cytotoxic” value is -6.05% (inactive).

For the molecule `Cn1cccc1`, the “viability change, negative = cytotoxic” value was 0.158% (inactive).

Take `Cc1nc(Nc2ncc(C(=O)Nc3c(C)cccc3Cl)s2)cc(N2CCN(CCO)CC2)n1`: the Potency is 13.3 µM (active).

Take `CCCC(C)CCC(C)=O` (configuration not stated): the “viability change, negative = cytotoxic” value was 1.2% (inactive).

Take `O=c1cccc[nH]1`: the “viability change, negative = cytotoxic” value is -1.37% (inactive).

With `CC(C)(c1cc(Br)c(O)c(Br)c1)c1cc(Br)c(O)c(Br)c1`, the Potency entry is “inactive”.

In the case of `NCCCCCCNCCCCCCN`, the “viability change, negative = cytotoxic” value is -4.22% (inactive).

On to `C/C=C/C(=O)Oc1c(CCCCCC(C)C)cc([N+](=O)[O-])cc1[N+](=O)[O-]`, for which the Potency was 24.3 µM (active).

With `CCCCCCCCCCCCCCCC`, the “viability change, negative = cytotoxic” value is -0.433% (inactive).

As to `CCOC(=O)CN`, the “viability change, negative = cytotoxic” value was 2.37% (inactive).

On to `C[C@@H]1CC[C@H]2C(C)(C)[C@H]3C[C@@]12CC[C@@]3(C)O`, for which the “viability change, negative = cytotoxic” value is -3.26% (inactive).

Consider `Cc1ccc(O)cn1`, for which the “viability change, negative = cytotoxic” value was 0.209% (inactive).

As for `CS(C)(=O)=O`, the “viability change, negative = cytotoxic” value is 3.04% (inactive).

On to `Cc1ccc(-n2[nH]c(C)c(N=Nc3cccc(-c4cccc(C(=O)O)c4)c3O)c2=O)cc1C`, for which the Potency was 29.8 µM (active).

The target of a further experiment is Luciferin 4-monooxygenase (Photinus pyralis) (UniProt P08659). The experiment in a line: qHTS assay to identify small molecule inhibitors of firefly luciferase (AID 1224835). Further: nearly all actives have a fitted effect of over 25% in size. Further: potency means the concentration at half of the fitted maximal effect. The following applies: purified P. pyralis luciferase, luminescence inhibition; series mostly up to 115 µM; activity change, negative = inhibition: at the top concentration. The gist of the method: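 Quantitative HTS format; KM concentrations of both substrates. Purified P. pyralis FLuc activity quantified from luminescence images.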
Chain of Luciferin 4-monooxygenase (Photinus pyralis) (P08659 whole entry, looked up): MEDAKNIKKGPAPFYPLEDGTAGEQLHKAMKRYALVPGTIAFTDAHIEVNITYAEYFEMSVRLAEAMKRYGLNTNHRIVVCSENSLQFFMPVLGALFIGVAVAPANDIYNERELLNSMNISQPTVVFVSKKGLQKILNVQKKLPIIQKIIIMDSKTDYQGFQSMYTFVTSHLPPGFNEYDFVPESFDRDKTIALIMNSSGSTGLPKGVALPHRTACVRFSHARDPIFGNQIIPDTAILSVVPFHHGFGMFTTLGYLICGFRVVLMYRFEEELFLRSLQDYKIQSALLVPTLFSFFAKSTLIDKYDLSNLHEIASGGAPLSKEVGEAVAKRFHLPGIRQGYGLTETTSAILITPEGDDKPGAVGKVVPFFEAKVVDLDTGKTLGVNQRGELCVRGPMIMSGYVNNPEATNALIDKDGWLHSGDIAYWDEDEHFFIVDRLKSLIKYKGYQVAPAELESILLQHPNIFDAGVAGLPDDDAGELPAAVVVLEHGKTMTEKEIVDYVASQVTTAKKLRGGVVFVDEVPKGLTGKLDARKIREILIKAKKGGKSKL
In the case of `NC(=O)c1ccccc1N`, the “activity change, negative = inhibition” value is -4.05% (inactive).

In the case of `Clc1ccc(C(c2ccccc2Cl)C(Cl)Cl)cc1` (configuration not stated), the Potency entry was “inactive”.

For the molecule `COC(=O)[C@]1(C)CCC[C@@]2(C)[C@H]1CC=C1C=C(C(C)C)CC[C@@H]12`, the “activity change, negative = inhibition” value was -10.1% (inactive).

For `Cn1cnc2ncnc(N)c21`, the “activity change, negative = inhibition” value was -3.34% [at 52.9 µM] (inactive).

Regarding `CCCCCCCOC(=O)c1ccc(O)cc1`, the Potency is 71 µM (active).

Regarding `O=C(Nc1ccc(Cl)cc1)Nc1ccc(Cl)c(C(F)(F)F)c1`, the Potency was 34.7 µM (active).

For the molecule `Cc1ccc2ccc3cccc4ccc1c2c34`, the Potency was 35.5 µM (active).

In the case of `CCCCCCOc1ccc(O)cc1`, the Potency is 35.6 µM (active).

Consider `CN(C)c1ccc(N=Nc2ccccc2C(=O)O)cc1`, for which the Potency was 3.17 µM (active).

Turning to `Cc1c(C)n(Cc2ccccc2)c2ccc(C(=O)OCCN(C)C)cc12`, the Potency is 27.5 µM (active).

Consider `CN1CCN(C2Cc3ccccc3Sc3ccc(Cl)cc32)CC1` (configuration not stated), for which the “activity change, negative = inhibition” value was -1.56% [at 52.9 µM] (inactive).

Regarding `Cc1nc(Nc2ncc(C(=O)Nc3c(C)cccc3Cl)s2)cc(N2CCN(CCO)CC2)n1`, the “activity change, negative = inhibition” value is 6.2% [at 52.9 µM] (inactive).

On to `CC(C)(c1cc(Br)c(O)c(Br)c1)c1cc(Br)c(O)c(Br)c1`, for which the Potency is 79.4 µM (active) and inactive.

On to `NCCCCCCNCCCCCCN`, for which the “activity change, negative = inhibition” value is 2.76% (inactive).

As for `C/C=C/C(=O)Oc1c(CCCCCC(C)C)cc([N+](=O)[O-])cc1[N+](=O)[O-]`, the “activity change, negative = inhibition” value was 3.75% (inactive).

For the molecule `CCCCCCCCCCCCCCCC`, the “activity change, negative = inhibition” value was -0.333% (inactive).

Turning to `C[C@@H]1CC[C@H]2C(C)(C)[C@H]3C[C@@]12CC[C@@]3(C)O`, the “activity change, negative = inhibition” value was 2.11% (inactive).

Take `CCN1CCN(c2cc(-c3ccc(F)cc3)c3c(n2)CCCCCC3)CC1`: the activity change, negative = inhibition is -0.963% [at 23.6 µM] (inactive).

Take `COc1ccc(-n2nc(CCC(=O)N(C)O)cc2-c2ccc(Cl)cc2)cc1`: the “activity change, negative = inhibition” value was 0.676% [at 52.9 µM] (inactive).

As to `C[Si](C)(C)Cl`, the “activity change, negative = inhibition” value is 3.38% (inactive).

For the molecule `CCCC(CC)CCCCCCCN` (configuration not stated), the “activity change, negative = inhibition” value was 0.285% (inactive).

As to `CN(C)c1ccc(N=NS(=O)(=O)O)cc1`, the Potency is 17.8 µM (active).

As to `Cc1ccc(-n2[nH]c(C)c(N=Nc3cccc(-c4cccc(C(=O)O)c4)c3O)c2=O)cc1C`, the Potency was 38.9 µM (active).

For `CCC1(c2cnc[nH]2)Cc2ccccc2C1`, the “activity change, negative = inhibition” value was -2.22% [at 52.9 µM] (inactive).

As to `Cc1ccc(CCn2c3c(c4cc(Cl)ccc42)CN(C)CC3)cn1`, the “activity change, negative = inhibition” value is 1.3% [at 52.9 µM] (inactive).

Source of the values: PubChem BioAssay (Tox21).
